A short description of assay [1]: S16 Schwann cell PMP22 intronic element firefly luciferase assay (AID 624032). Also: nearly all actives have a fitted effect of over 30% in size. Also: potency is read from the fitted curve at half-maximal effect. An outline of the steps:
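Rat S16 Schwann cells stably carrying firefly luciferase driven by a PMP22 intronic element, in 10% FBS, treated 24 h at 37 C. ONE-Glo luminescence normalized to PTC124 control and DMSO (0%); curves classed by r2, magnitude and activity.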

Assay [2] is described as follows: S16 Schwann cell PMP22 intronic element beta-lactamase assay (AID 624044; calls by dose curve; also: nearly all actives have a fitted effect of over 15% in size; also: potency is read from the fitted curve at half-maximal effect). An outline of the steps: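 Beta-lactamase reporter under a PMP22 intronic regulatory element in stable S16 rat Schwann cells; 24 h compound exposure. 460 nm blue signal normalized between DMSO (0%) and potassium clavulanate, with 535 nm FRET tracking viability; curves classed by r2 and response.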

Another assay deals with CP217. The experiment in a line: qHTS profiling for inhibitors of Plasmodium falciparum proliferation (AID 504749). Also: nearly all actives have a fitted effect of over 60% in size. Also: potency is read from the fitted curve at half-maximal effect. As to conditions: P. falciparum in erythrocytes, SYBR Green DNA, 72 h; series mostly up to 28.7 µM. An outline of the steps: (§1)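 Each compound contacts P. falciparum-infected red blood cells for 72 h at 37 C; lysis buffer (Tris, EDTA, saponin, Triton X, SYBR Green I) is added and fluorescence measured next morning; values normalized to controls.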
(qHTS replaces the single test concentration by a dilution series.)

The subject of a further assay is CP325. The assay is described as above. As to conditions: P. falciparum in erythrocytes, SYBR Green DNA, 72 h; series mostly up to 28.7 µM. An outline of the steps: as §1
The test system of a further assay is JCK. The assay is described as above. Conditions: P. falciparum in erythrocytes, SYBR Green DNA, 72 h; series mostly up to 28.7 µM. An outline of the steps:
as §1

A short description of assay [3]: qHTS assay for small molecule antagonists of peroxisome proliferator-activated receptor delta signaling (AID 588535; active = well fitted inhibition curve with a large enough effect in the signal ratio, with a control signal flat, not every such curve was filed as active; the % refers to the signal ratio;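 as to max response: cells co-treated with a PPAR-delta agonist as stimulator during compound exposure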). As to conditions: HEK293T PPARd-UAS-bla, beta-lactamase FRET ratio, 18 h; 460 nm channel. An outline of the steps: (§2)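 Fluorescence from CCF4-loaded GeneBLAzer PPAR-delta-UAS-bla HEK293T cells (2 hrs RT loading) quantified reporter inhibition after an 18 hr, 37 C compound exposure across a titration.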

The target in assay [4] is Peroxisome proliferator-activated receptor delta (Homo sapiens) (UniProt Q03181). The description is as above. An outline of the steps: as §2
A short description of assay [5]: qHTS assay for small molecule activators of the p53 signaling pathway (AID 651743; active = well fitted activation curve with a large enough effect in the signal ratio, not every such curve was filed as active; the % refers to the signal ratio; also: % of control where 0% means no effect). As to conditions: HCT-116 p53RE-bla, beta-lactamase FRET ratio, 16 h; activation: stronger effect = higher value. An outline of the steps:
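Following 16 hours of compound exposure at 37 C, HCT-116 cells bearing the p53RE-bla reporter were loaded with LiveBLAzer B/G FRET substrate for 2 hours at room temperature and fluorescence intensity was recorded.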

Assay [6] can be described thus: MultiTox-Fluor Cytotoxicity Assay - LYMP1-001 - Live Cells (AID 947).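 Also: 0% = DMSO only and full inhibition = tetraoctylammonium bromide control.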
The nature of assay [7]: qHTS assay for small molecule activators of the human pregnane X receptor (PXR) signaling pathway (AID 720659; call rule not given here; also: 0% is about no effect).
The next assay deals with CP252. The experiment in a line: qHTS profiling for inhibitors of Plasmodium falciparum proliferation (AID 504749). Also: nearly all actives have a fitted effect of over 60% in size. Also: potency is read from the fitted curve at half-maximal effect. Conditions: P. falciparum in erythrocytes, SYBR Green DNA, 72 h; series mostly up to 28.7 µM. An outline of the steps:
as §1

In another assay the test system is ECU. The description is as above. Conditions: P. falciparum in erythrocytes, SYBR Green DNA, 72 h; series mostly up to 28.7 µM. An outline of the steps: as §1
Another assay concerns HB3. The description is as above. Conditions: P. falciparum in erythrocytes, SYBR Green DNA, 72 h; series mostly up to 28.7 µM. An outline of the steps: as §1
Another assay deals with ICS. The assay is described as above. As to conditions: P. falciparum in erythrocytes, SYBR Green DNA, 72 h; series mostly up to 28.7 µM. An outline of the steps: as §1
The subject of the next assay is N140. The description is as above. Conditions: P. falciparum in erythrocytes, SYBR Green DNA, 72 h; series mostly up to 28.7 µM. An outline of the steps: as §1
In a further assay the test system is P94_40. Described as above. As to conditions: P. falciparum in erythrocytes, SYBR Green DNA, 72 h; series mostly up to 28.7 µM. An outline of the steps: as §1
The next assay deals with PAD. The assay is described as above. Conditions: P. falciparum in erythrocytes, SYBR Green DNA, 72 h; series mostly up to 28.7 µM. An outline of the steps: as §1
A further assay has as its system PC26. The description is as above. As to conditions: P. falciparum in erythrocytes, SYBR Green DNA, 72 h; series mostly up to 28.7 µM. An outline of the steps: as §1
For the next assay, the system named is TAB109. The assay is described as above. As to conditions: P. falciparum in erythrocytes, SYBR Green DNA, 72 h; series mostly up to 28.7 µM. An outline of the steps: as §1
Another assay has as its system TAB165. The assay is described as above. Conditions: P. falciparum in erythrocytes, SYBR Green DNA, 72 h; series mostly up to 28.7 µM. An outline of the steps:
as §1

Several values for one entry are separate records, joined by “and”; a condition that tells them apart may be missing. Equal entries are not always repeated. Inconclusive results are not listed. Activity calls are given as the source filed them. Unless noted, calls follow the shape of the dose curve; as a rule, active = well fitted curve in the direction sought with a large enough effect; inconclusive = small, poorly fitted or top-dose-only effect, or another doubt; inactive = no such curve, though single readings can be large; an effect the other way counts as inactive or inconclusive.

Sequence of Peroxisome proliferator-activated receptor delta (Homo sapiens) (Q03181 whole entry, looked up): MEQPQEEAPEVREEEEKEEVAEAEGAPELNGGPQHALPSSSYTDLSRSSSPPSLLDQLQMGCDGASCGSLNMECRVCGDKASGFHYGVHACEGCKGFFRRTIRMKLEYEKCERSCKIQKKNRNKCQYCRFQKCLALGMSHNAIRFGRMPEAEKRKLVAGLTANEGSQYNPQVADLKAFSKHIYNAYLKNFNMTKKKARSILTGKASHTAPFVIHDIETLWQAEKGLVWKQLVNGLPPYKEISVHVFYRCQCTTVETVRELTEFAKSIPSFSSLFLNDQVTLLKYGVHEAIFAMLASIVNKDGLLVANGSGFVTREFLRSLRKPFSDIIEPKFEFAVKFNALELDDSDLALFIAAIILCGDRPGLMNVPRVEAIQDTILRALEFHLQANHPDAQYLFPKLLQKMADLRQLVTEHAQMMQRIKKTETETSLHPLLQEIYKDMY

For the compound `O=NCc1ccc([N+](=O)[O-])o1`, in [1], the Potency is 12.8 µM (active). Moreover, the Potency result (in assay [2]; in the assay with CP217; in the assay on CP325; with JCK) was “inactive” throughout.

Turning to `Cc1cccc(O)c1`, in [3], the max response was -22.1% and -37.2%. Also, the Potency entry in assay [4] was “inactive”. Besides, the activation in assay [5] is -5.47% (inactive) and -2.85% (inactive).

For the compound `O[C@@H]([C@H](O)[C@@H](O)CBr)[C@@H](O)CBr`, the Potency entry in assay [6] is “inactive”. Besides, the activation in assay [5] is 4.39% (inactive). For the same compound, in assay [7], the compound was called inactive.

Turning to `CCC(=O)O[C@@H](OP(=O)(CCCCc1ccccc1)CC(=O)N1C[C@H](C2CCCCC2)C[C@H]1C(=O)O)C(C)C` (stereo partly specified), the Potency result (in assay [1]; in the assay on CP217; with CP252; in the assay on CP325; in the assay with ECU; with HB3) was “inactive” in each case. Moreover, the Potency result in the assay on ICS, in the assay on JCK, in the assay on N140, with P94_40, with PAD and in the assay on PC26 was “inactive” each time. Besides, the Potency entry in the assay on TAB109 and in the assay on TAB165 was “inactive” each time.

`Cc1cc(CC(C)CC(C)(C)C)n(O)c(=O)c1` (stereo unspecified): the Potency in assay [1] is 16.1 µM (active); in [2] it was 2.51 µM (active); with CP217 it was 2.82 µM (active); in the assay on CP252, 2.82 µM (active); with CP325, 2.39 µM (active); in the assay on ECU, 2.82 µM (active). Besides, the Potency in the assay on HB3 is 8.91 µM (active); in the assay on ICS it was 2.51 µM (active); with JCK, 11.2 µM (active); in the assay on N140, 1 µM (active); in the assay with P94_40, 2.82 µM (active); in the assay with PAD it was 2.82 µM (active). The Potency in the assay with PC26 is 3.79 µM (active); in the assay with TAB109, 2.24 µM (active); in the assay with TAB165, 1.78 µM (active).

Consider `CN1CC[C@H](CN2c3ccccc3Sc3ccccc32)C1`, for which the Potency was 32.2 µM (active) in assay [1]; 11.2 µM (active) in the assay with CP217; 11.2 µM (active) in the assay on CP252; 15.1 µM (active) in the assay with CP325; 11.2 µM (active) in the assay with ECU; 2 µM (active) in the assay on ICS. The Potency with N140 was 11.2 µM (active); in the assay on P94_40, 8.91 µM (active); in the assay with PAD it was 8.91 µM (active); in the assay with PC26, 13.5 µM (active); with TAB109 it was 11.2 µM (active); in the assay on TAB165, 12.6 µM (active). Further, the Potency result in assay [2] was “inactive”.

As to `CCCCOCCO`, the Potency result in assay [6] and in assay [4] was “inactive” throughout. The max response in assay [3] is 1.73% and 13.5% and -16.7%. The activation in [5] is -0.263% (inactive) and -0.796% (inactive) and -1.77% (inactive). In addition, the call in assay [7] was inactive.

Regarding `Cc1c(N=C=O)cccc1N=C=O`, in [6], the Potency result was “inactive”. Further, the activation in assay [5] is -0.524% (inactive) and 6.01% (inactive). In addition, in assay [7], the result was inactive.

For `COC(=O)c1ccc(C=O)cc1`, the Potency entry in assay [6] and in assay [4] was “inactive” in each case. Further, the max response in [3] is 6.11% and 19.8%. Further, in assay [5], the activation is -0.565% (inactive) and 0.101% (inactive). In addition, the result in assay [7] was inactive.

`C1OCOCO1`: the Potency result (in [6]; in assay [4]; in assay [1]; in assay [2]; with CP217; in the assay with CP252) was “inactive” in each case. Further, the Potency entry with CP325, in the assay on ECU, in the assay on HB3, with ICS, with JCK and in the assay with N140 was “inactive” in each case. Further, the Potency result in the assay with P94_40, in the assay with PAD, in the assay with PC26, in the assay with TAB109 and in the assay on TAB165 was “inactive” in each case. Besides, the max response in [3] came to 2.46%. For the same compound, the activation in assay [5] was -3.32% (inactive). Moreover, the outcome in assay [7] was inactive.

Source of the values: PubChem BioAssay (NCATS).
